Measured values reported in PubChem BioAssay AID2289 (National Center for Advancing Translational Sciences (NCATS), 2010).
About 3,300 (0.97%) of roughly 340,000 compounds were called active. Another 9% or so got no clear call; they are omitted. Calls follow the shape of the dose curve; as a rule, active = well fitted inhibition curve with a large enough effect; inconclusive = small, poorly fitted or top-dose-only effect, or effect the other way; inactive = flat fitted curve, though single readings scatter. This is one part of the list.

assay: qHTS Assay for Modulators of miRNAs and/or Inhibitors of miR-21; details: HeLa miR-21-FLuc reporter, luciferase luminescence, 48 h; actives lower the signal; also: nearly all actives have a fitted effect of over 55% in size
Description: MLSCN Grant: 1 R21 NS059478-01 Assay Provider: Qihong Huang, The Wistar Institute NCGC Assay Overview: MicroRNAs (miRNAs) are endogenously encoded small (~20-25 nucleotides), nonprotein-coding RNAs that are involved in post-transcriptional repression of target messenger RNAs (mRNAs) (Le and Hannon, 2004). Estimated to be involved in the regulation of 30% of all protein-coding mRNAs (Filipowicz et al., 2008), miRNAs play a significant role in many biological processes including cellular differentiation and tissue development (Ghildiyal and Zamore, 2009).
NCGC Assay Protocol Summary: Reagents: HeLa cells stably expressing firefly luciferase (FLuc) under the control of a CMV promoter (upstream) and a miR-21 binding sequence directly downstream of the gene. These cells endogenously express miR-21. Control compounds used were compound C3 (provided by collaborator), N6-phenyladenosine (MP Biomedicals, 0215379625), and DMSO. Assay Summary: 6uL of HeLa miR-21-FLuc cells in assay buffer (DMEM, Invitrogen #21063-029; 10% FBS, HyClone #SH30071.03) were dispensed at 2000cells/well (3.3 x 10^5 cells/mL) into Greiner solid-white TC-treated 1536-well plates using a Multidrop Combi (Thermo Fisher Scientific). Plates were incubated for one hour at 37 degree Celsius, 95% humidity, 5% CO2. These assay plates were then treated with 23nL of compound or DMSO using a Kalypsys pin tool, which allows for delivery of a 24-point titration of each compound to the assay plate, with a final compound concentration ranging from approximately 40uM to 5pM. Assay plates were then incubated for 48 hours. After incubation, plates were allowed to come to RT for one hour prior to delivery of 3uL of 3X luciferase detection reagent. After a 15 minute incubation to allow for cell lysis, luciferase activity was measured using a ViewLux CCD imager (PerkinElmer), with an average exposure time of 2-12 seconds. Keywords: NIH Roadmap, MLPCN, MLSMR, qHTS, miR-21, microRNA, firefly luciferase, FLuc.
Potency is read from the fitted curve at half-maximal effect.

Potency, active:
CN(N=Nc1ccc([N+](=O)[O-])cc1)c1ccccc1 4.14 µM
COc1ccc2nc(SCc3cccc(C)c3)nc(C)c2c1 7.36 µM
CC(=O)c1cccc(OCc2cc(C(=O)N(C)CCC3CCOCC3)no2)c1 16.5 µM
CCCOc1ccc(/C=N/Nc2ccc(C(=O)O)cc2)c(OCCC)c1 16.5 µM
COc1cccc(C(=O)/C=C/Nc2ccc(S(=O)(=O)Nc3onc(C)c3C)cc2)c1 13.1 µM
Cc1ccc(NC(=O)c2ccc(OC(=O)COc3ccc(Cl)cc3C)cc2)cc1 1.47 µM
Nc1c(-c2nc(-c3cccs3)no2)nnn1-c1cccc(F)c1 0.208 µM
Cc1cc(C(=O)O/N=C(\N)c2ccncc2)ccc1[N+](=O)[O-] 2.33 µM
COc1ccc(Nc2nc(N)nc(CSc3nnc(C)s3)n2)cc1 18.5 µM
CN(C)/C=N/c1nc2ccc3c(c2s1)CCCC3 2.33 µM
Cc1cccc(OCC(=O)O/N=C(\N)c2ccccn2)c1C 6.56 µM
COc1cc(/C=N/N(C)c2ccccc2)ccc1O 2.61 µM
Cc1cc(C)n2cc(COc3ccc4ccccc4c3)nc2n1 1.17 µM
O=C(NNC(=S)Nc1ccc(Br)cc1Cl)c1ccco1 3.29 µM
Cc1ccc2scc(N3CCCCC3C)c(=O)c2c1 (configuration not stated) 14.7 µM
Cn1ncc2c(Nc3ccc4ccccc4c3)ncnc21 4.65 µM
Brc1ccc2oc(-c3ccn[nH]3)cc2c1 2.93 µM
O=C(O)c1cc(N/N=C/c2ccc(OCc3ccccc3)cc2)ccc1Cl 1.17 µM
CCOC(=O)c1ccc(Nc2cnc3ccccc3n2)cc1 1.47 µM
C/C(CC(=O)NCc1ccccc1Cl)=N/NC(=O)c1ccccn1 8.26 µM
Clc1ccccc1OCCn1nnc2ccccc21 13.1 µM
O=C(NN=C1CCCC1)c1cccs1 1.65 µM
Cc1cc(C(=O)N(C)C)sc1-c1ccccc1 5.21 µM
Cc1c(C(=O)NNC(=S)Nc2cccc(Cl)c2)nnn1-c1ccccc1 16.5 µM
CC1=NN(C(N)=S)C(=O)C1N=Nc1ccc(C)c(Br)c1 (configuration not stated) 1.47 µM
C=C(C)C1Cc2cc3ccc(=O)oc3cc2O1 (configuration not stated) 16.5 µM
Cc1ccc(N(CC(=O)Nc2ccc3c(c2)OCCO3)S(C)(=O)=O)cc1 10.4 µM
CC1=NN(C(N)=S)C(=O)C1N=Nc1ccc(C)cc1C (configuration not stated) 3.69 µM
CCN(CC)C(=O)CCCOc1ccc(Cl)cc1Cl 14.7 µM
COc1ccc(C2=NN(C(=O)CN3CCOCC3)C(c3nc4ccccc4[nH]3)C2)cc1 (configuration not stated) 10.4 µM
COc1cc(NC(=O)c2ccccc2Cl)ccc1NC(=O)c1cccs1 2.07 µM
Cn1c(CCCOc2ccc(Cl)cc2Cl)n[nH]c1=S 13.1 µM
COc1ccc(-c2cc(C)nc3c(-c4ccccc4)cnn23)cc1 0.233 µM
CC(=O)COc1ccc2c(c1C)O/C(=C\c1ccco1)C2=O 3.69 µM
Cc1ccnc(Nc2nc(-c3ccc(O)c(O)c3)cs2)c1 4.65 µM
COc1ccc(N=Nc2cc(C)ccc2O)cc1 0.521 µM
Clc1cccc(Cl)c1CSc1nnc2ccccn12 16.5 µM
O=C(Nc1ccc2oc(-c3ccc4ccccc4c3)nc2c1)c1cc(Br)ccc1Cl 16.5 µM
O=C(C[n+]1cn(C(F)F)c2ccccc21)c1ccc(OC(F)F)cc1 5.85 µM
O=C(Nc1ccccc1C(F)(F)F)c1cc2ccccc2o1 1.17 µM
COc1cc(C=O)ccc1OCc1cccc(Br)c1 14.7 µM
O=C(O)c1ccc(N/N=C/c2ccc(-c3ccc(Br)cc3)o2)cc1 5.85 µM
CCOC(=O)COc1ccccc1C1Nc2ccccc2C(=O)N1c1cccc(Cl)c1 (configuration not stated) 5.85 µM
CCOc1ccc(Nc2nc(-c3cccnc3)cs2)cc1 0.585 µM
Cc1ccsc1/C=N\NC(=O)c1cc(C(C)(C)C)[nH]n1 4.14 µM
O=S(=O)(Nc1ccc2oc(-c3ccccc3)nc2c1)c1ccccc1 18.5 µM
O=C(NC(=S)Nc1ccccn1)c1ccco1 3.69 µM
Cc1ccc(SCc2cc(=O)n3ccsc3n2)c(C)c1 9.27 µM
COc1cccc(OCc2cc(C(=O)N3CCN(c4ccccc4OC)CC3)no2)c1 16.5 µM
COc1cccc(C(=O)NCCn2ccc3ccccc32)c1 5.21 µM
CCCCCNc1nc(-c2ccccc2)cs1 1.65 µM
Cc1ccc2oc(=O)c(/C=C(\O)c3cccs3)nc2c1 4.65 µM
CC(C)c1nnc(NC(=O)COc2ccccc2[N+](=O)[O-])s1 9.27 µM
Cc1ccc(-c2nn(-c3ccccc3)cc2CO)cc1 14.7 µM
C/C(=N\NC(=O)c1cccs1)C(C)(C)C 4.65 µM
CC(C)C(=O)Nc1nc2c(s1)CC(C(C)(C)C)CC2 (configuration not stated) 2.07 µM
Cc1ccccc1OCCCn1c(=O)sc2ccccc21 6.56 µM
O=C(O)c1ccc(N/N=C/c2ccc(-c3cc(Cl)ccc3Cl)o2)cc1 6.56 µM
Cc1ccc2sc(-c3ccc(NC(=O)CCN4C(=O)c5ccccc5C4=O)cc3)nc2c1 0.104 µM
CCOc1ccc2nc(SCC(=O)N(C)C)[nH]c2c1 7.36 µM
Cc1cccc(NC(=S)NNC(=O)c2csc(C(C)C)c2)c1 3.69 µM
Nc1c(-c2cccc([N+](=O)[O-])c2)nc2ccccn12 5.85 µM
O=C(/C=C\Nc1ccc2c(c1)OCO2)c1ccc(Cl)s1 0.464 µM
Cc1cccc(NC(=S)NNC(=O)c2csc(C)c2)c1 2.93 µM
CCC(=O)c1ccc(OCc2ccc(C#N)cc2)cc1 9.27 µM
Cc1ccc(Nc2nc(C3CC3)cs2)cc1 1.65 µM
COc1ccc(OCc2cc(C(=O)N3CCSCC3)no2)c(Cl)c1 4.65 µM
NC(=O)c1ccsc1NC(=O)c1cc(=O)c2ccccc2o1 0.329 µM
Cc1cccc(NC(=S)NNC(=O)c2ccccc2Br)c1 2.07 µM
CC1=NN(C(N)=S)C(=O)C1N=Nc1ccc(Br)cc1 (configuration not stated) 1.31 µM
O=C(Cc1noc2ccccc12)Nc1ccc(Cl)cc1 14.7 µM
O=C(CC1CS(=O)(=O)CC1CC(=O)Nc1ccc2c(c1)OCCO2)Nc1ccc2c(c1)OCCO2 (configuration not stated) 7.36 µM
CN(C)c1ccc(/C=N\Nc2ccccn2)cc1 0.521 µM
C/C(=N\N=C(/N)c1nonc1N)c1ccc2c(c1)OCO2 0.521 µM
COc1ccc(/C(N)=N/OC(=O)C2CCCCC2)cc1OC 2.93 µM
O=C(OCc1csc(-c2ccccc2)n1)c1ccc(O)cc1 14.7 µM
CN1CCN(c2ccc(NC(=O)c3sc4ccccc4c3Cl)cc2)CC1 1.17 µM
O=C(/C=C/Nc1ccccc1O)c1ccco1 18.5 µM
N/C(=N\OC(=O)CSc1ccccc1)c1ccc([N+](=O)[O-])cc1 4.65 µM
CNC(=O)c1sc(-c2ccc(Cl)cc2)nc1C 6.56 µM
O=C(c1ccc(-c2ccc([N+](=O)[O-])cc2Cl)o1)N1CCOCC1 10.4 µM
Cc1cc(C)c(C#N)c(SCC(=O)Nc2nonc2N)n1 14.7 µM
Cc1ccc2cc(/C=N/Nc3ccc(C(=O)O)cc3)c(Cl)nc2c1 2.07 µM
Cc1cc2nc(N)sc2cc1[N+](=O)[O-] 14.7 µM
COc1ccccc1NC(=O)c1ccc2nsnc2c1 7.36 µM
O=c1oc2ccccc2cc1-c1ccccc1 16.5 µM
COc1cc(N2Cc3ccccc3C2)ccc1C=O 5.21 µM
CCN(CC)c1nc(C)nc2c1cnn2CCc1ccccc1 5.85 µM
O=C1CCCC(O)=C1N=Nc1ccc2c(c1)OCO2 14.7 µM
Cc1ccc(NC(=O)COc2ccc(Br)cc2C)cc1 9.27 µM
CCCn1c(SCc2nc3ccccc3s2)n[nH]c1=O 6.56 µM
CCc1cc2c(=O)n(-c3ccccc3)cnc2s1 13.1 µM
Cc1cc(-c2ccccc2)nc(-c2ccccc2)c1C 7.36 µM
O=S1(=O)CCN2C(=N1)Sc1c2ccc2c1CCCC2 13.1 µM
O=C(Nc1ccccc1)c1ccc(-c2ccccc2C(F)(F)F)o1 13.1 µM
Cc1nn(-c2ccc(F)cc2)c(Cl)c1/C=N/NC(=O)c1cccs1 2.93 µM
Cn1c(=O)c(/C=C/c2ccccc2)nc2ccccc21 2.07 µM
COc1ccc(C2Nc3ccccc3C(=O)N2c2ccc(Cl)cc2)cc1Cn1cc([N+](=O)[O-])cn1 (configuration not stated) 0.736 µM
Fc1cccc(CSc2ccc(-c3ccco3)nn2)c1 16.5 µM
COc1ccc(C(=O)Nc2nnc(S(=O)(=O)N3CCC(C)CC3)s2)cc1OC 0.464 µM
Cc1cc2cc(C=C(C#N)C#N)c(Cl)nc2cc1C 7.36 µM
Cc1cc(O)c(-c2cc(C(=O)Nc3cccnc3)[nH]n2)cc1C 0.414 µM
Cc1cccc2nc(COc3ccc4ccccc4c3Br)cn12 2.07 µM
N#C/C(=C\c1cccs1)C(=O)Nc1nccs1 7.36 µM
O=C(N/N=C/c1cccs1)c1c[nH]c2ccccc12 7.36 µM
COc1cccc(-c2nc(=S)c3c(o2)CCCC3)c1 1.85 µM
CCOC(=O)c1cn[nH]c1NC(=S)Nc1ccc(Cl)cc1 0.656 µM
